Assay [1] can be described thus: anti-His antibody binders, primary screen, artefact control for SMM control protein annotation, biochemical, small-molecule microarray, 635 nm fluorescence (AID 1128).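 Note: score merges feature fluorescence with signal-to-noise for each printed compound spot.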 The conditions noted are these: anti-His Alexa647 antibody binding, higher = more signal.
Assay [2] deals with Human papillomavirus type 1a E7 protein (residues 1-88). In words: HPV1a E7 small-molecule binders, primary screen, biochemical, small-molecule microarray, residues 1-88, 635 nm (AID 1129). The conditions noted are these: small-molecule microarray binding, fluorescence 635 nm; higher = more signal.
In assay [3] the target is Focal adhesion kinase 1 (Homo sapiens) (UniProt Q05397). Put plainly: small-molecule microarray binders of FAK, primary screen, biochemical, 635/667 nm fluorescence, BSA, DTT (AID 1130).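 Note: composite of spot emission at 667 nm and signal to noise over triplicate slides.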 The conditions noted are these: PTK2 binding, 635 nm fluorescence, higher = more signal.
The subject of assay [4] is Fibrinogen (Alexa647-labelled). Put plainly: fibrinogen binders on compound microarrays, profiling panel, artefact control for SMM control-protein annotation, biochemical, small-molecule microarray, 635/667 nm fluorescence (AID 1131).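 Note: z-score merges 667 nm fluorescence with per-spot signal-to-noise over triplicate slides.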 The conditions noted are these: fibrinogen-A647 binding fluorescence, higher = more signal.
In assay [5] the target is Follistatin (Homo sapiens) (UniProt P19883). Put plainly: follistatin binders on small-molecule microarrays, primary screen, biochemical, small-molecule microarray, 635/667 nm fluorescence (AID 1132). The conditions noted are these: FST binding, 635 nm fluorescence, higher = more signal.
For assay [6], the target named is Fibroblast growth factor 2 (Homo sapiens) (UniProt P09038). Put plainly: FGF2 binders on small-molecule microarrays, primary screen, biochemical, small-molecule microarray, 635/667 nm fluorescence (AID 1133). The conditions noted are these: small-molecule microarray binding, FGF2, fluorescence 635/667; higher = more signal.
The nature of assay [7]: mitochondrial membrane potential change in A549 cells, profiling panel, cell-based, JC-1 fluorescence, basal, 24 h, 100 nL (AID 1138).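 Note: A549 lung adenocarcinoma cells under basal conditions with no added stimulus; test concentration not given here.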 The conditions noted are these: higher = more signal.
The subject of another assay is Lefty1. In words: Lefty1 binders on small-molecule microarrays, primary screen, biochemical, small-molecule microarray, 635/667 nm fluorescence (AID 1139). The conditions noted are these: small-molecule microarray binding, fluorescence 635/667; higher = more signal.
Assay [8] has as its system wheat germ agglutinin (Triticum aestivum), Alexa647-labelled. In words: wheat germ agglutinin binders on compound microarrays, profiling panel, artefact control for SMM control-protein annotation, biochemical, small-molecule microarray, 635/667 nm fluorescence (AID 1140).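 Note: score merges 667 nm feature emission with signal to noise over triplicate slides.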 The conditions noted are these: WGA-A647 binding, 635 nm fluorescence, higher = more signal.
The target of assay [9] is Luciferin 4-monooxygenase (Photinus pyralis) (UniProt P08659). In words: firefly luciferase enzyme inhibitors, primary screen, biochemical, luminescence, purified enzyme, 2006 set (AID 1141).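 Note: cell-free assay with purified firefly luciferase at 100 ng per well in PBS; test concentration not given here.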 The conditions noted are these: SteadyGlo luminescence, 30 min, higher = more signal, called active from +8 up or from −8 down.
In assay [10] the test system is Wnt5a (protein binding on small-molecule microarray). Put plainly: Wnt5a binders on small-molecule microarray, primary screen, biophysical, 635/667 nm fluorescence (AID 1142).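 Note: fluorescence read at 667 nm with signal to noise per printed feature.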 The conditions noted are these: 635 nm fluorescence, higher = more signal.
The nature of assay [11]: cell viability in Huh7 cells, primary screen, cytotoxicity control for HCV replication inhibitor project, CellTiter-Glo luminescence, basal, 48 h (AID 1143).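 Note: Huh7 hepatoma cells carrying a hepatitis C replication reporter with no stimulus; test concentration not given here.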 The conditions noted are these: Huh7 HCV replicon, higher = more signal, called active from +8 up or from −8 down.
Assay [12] can be described thus: P. aeruginosa biofilm formation inhibitors, primary screen, PAO1 strain, BacTiter-Glo luminescence, LB-PBS (AID 1144). The conditions noted are these: 12 h, higher = more signal.
Assay [13] is described as follows: CREB reporter modulators without forskolin, primary screen, cell-based, PC12, CRE-LacZ reporter, unstimulated (AID 1145). The conditions noted are these: no forskolin, luminescence, 4.5 h, higher = more signal, called active from +8 up or from −8 down.
Assay [14] is described as follows: CREB reporter modulators under forskolin, primary screen, cell-based, PC12, CRE-LacZ reporter, forskolin-stimulated (AID 1146).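 Note: PC12 cells with 6xCRE LacZ reporter stimulated by forskolin 10 µM; beta-galactosidase reporter signal reflecting CREB driven transcription.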 The conditions noted are these: luminescence, 4.5 h, higher = more signal, called active from +8 up or from −8 down.
The target in assay [15] is Streptavidin (Streptomyces avidinii) (UniProt P22629). In words: streptavidin binders on small-molecule microarray, primary screen, artefact control for SMM compound annotation, biophysical, 635/667 nm fluorescence (AID 1147).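 Note: signal reflects streptavidin binding to arrayed compounds as a control protein.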 The conditions noted are these: streptavidin binding, higher = more signal.
The nature of assay [16]: small-molecule binders of probe aInhba, primary screen, biochemical, small-molecule microarray, 635/667 nm fluorescence (AID 1148).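 Note: score merges 667nm spot fluorescence with signal-to-noise for antibody binding to printed compounds.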 The conditions noted are these: higher = more signal.
Assay [17] concerns the target Torsin-1A (Homo sapiens) (UniProt O14656). Put plainly: torsin A binders from cell lysate, primary screen, small-molecule microarray, wild-type, 635/667 nm (AID 1149). The conditions noted are these: COS7 hTOR1A-WT lysate, 635 nm fluorescence, higher = more signal.
Assay [18] has the same target. Put plainly: small-molecule binders of mutant TOR1A in lysate, primary screen, cell lysate, small-molecule microarray, COS7 lysate, 635/667 nm fluorescence (AID 1150).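 Note: score pools 667 nm emission and signal to noise measuring lysate protein binding.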 The conditions noted are these: COS7 hTOR1A mutant lysate, 635 nm fluorescence, higher = more signal.
In assay [19] the test system is Sonic hedgehog protein (Shh). In words: small-molecule binders of Shh protein, primary screen, biochemical, small-molecule microarray, 635/667 nm fluorescence (AID 1151).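 Note: Shh protein binding to compounds spotted on small-molecule microarray slides; score combines spot fluorescence intensity with signal-to-noise across triplicate slides.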 The conditions noted are these: small-molecule microarray binding, 635 nm fluorescence; higher = more signal.

Calls of active or inactive are those of the source. Unless noted, the rule behind the calls is not given here.

Drawing on PubChem BioAssay, this text covers composite z-score and z-score for four compounds.

Chain of Focal adhesion kinase 1 (Homo sapiens) (Q05397 whole entry, looked up): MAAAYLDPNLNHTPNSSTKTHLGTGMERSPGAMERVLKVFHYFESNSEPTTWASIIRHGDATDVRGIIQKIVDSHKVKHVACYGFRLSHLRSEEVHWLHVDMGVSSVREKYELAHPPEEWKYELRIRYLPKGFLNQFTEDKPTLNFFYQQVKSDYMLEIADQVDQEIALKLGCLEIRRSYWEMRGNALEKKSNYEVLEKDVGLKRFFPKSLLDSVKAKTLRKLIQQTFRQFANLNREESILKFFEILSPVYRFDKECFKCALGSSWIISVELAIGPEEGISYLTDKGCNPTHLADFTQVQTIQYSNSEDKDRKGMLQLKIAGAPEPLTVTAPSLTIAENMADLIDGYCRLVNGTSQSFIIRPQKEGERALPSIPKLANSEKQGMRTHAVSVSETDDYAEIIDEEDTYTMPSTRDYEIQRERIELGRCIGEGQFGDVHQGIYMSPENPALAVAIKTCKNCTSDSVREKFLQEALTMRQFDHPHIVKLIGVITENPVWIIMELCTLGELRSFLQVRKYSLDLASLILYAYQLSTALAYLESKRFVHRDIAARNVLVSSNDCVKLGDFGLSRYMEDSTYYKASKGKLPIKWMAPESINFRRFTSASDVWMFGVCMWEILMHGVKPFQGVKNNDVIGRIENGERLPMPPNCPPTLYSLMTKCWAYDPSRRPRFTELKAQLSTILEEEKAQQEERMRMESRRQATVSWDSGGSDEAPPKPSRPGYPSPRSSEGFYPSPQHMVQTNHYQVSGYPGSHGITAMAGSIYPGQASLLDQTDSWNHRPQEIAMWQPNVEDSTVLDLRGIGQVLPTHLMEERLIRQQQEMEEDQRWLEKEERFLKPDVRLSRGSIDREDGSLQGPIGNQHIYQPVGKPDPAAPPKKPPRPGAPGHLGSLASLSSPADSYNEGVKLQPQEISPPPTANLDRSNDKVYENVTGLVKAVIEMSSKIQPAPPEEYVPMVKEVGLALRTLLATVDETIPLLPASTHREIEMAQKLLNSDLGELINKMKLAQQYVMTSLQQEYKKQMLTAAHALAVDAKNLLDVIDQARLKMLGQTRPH
Chain of Streptavidin (Streptomyces avidinii) (P22629 whole entry, looked up): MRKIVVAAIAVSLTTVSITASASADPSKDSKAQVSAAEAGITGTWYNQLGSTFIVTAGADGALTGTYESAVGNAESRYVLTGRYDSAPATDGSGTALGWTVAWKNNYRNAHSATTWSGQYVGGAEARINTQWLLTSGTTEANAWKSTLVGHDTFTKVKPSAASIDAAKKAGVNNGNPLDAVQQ
Chain of Torsin-1A (Homo sapiens) (O14656 whole entry, looked up): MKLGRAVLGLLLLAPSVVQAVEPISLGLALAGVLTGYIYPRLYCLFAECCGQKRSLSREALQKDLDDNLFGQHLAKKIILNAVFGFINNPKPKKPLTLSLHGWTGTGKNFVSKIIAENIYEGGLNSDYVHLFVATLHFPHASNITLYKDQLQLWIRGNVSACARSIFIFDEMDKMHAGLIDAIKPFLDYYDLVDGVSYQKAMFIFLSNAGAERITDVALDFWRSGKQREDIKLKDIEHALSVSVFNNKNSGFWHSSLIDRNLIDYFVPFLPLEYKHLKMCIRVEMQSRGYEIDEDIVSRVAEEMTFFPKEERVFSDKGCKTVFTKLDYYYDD
Chain of Follistatin (Homo sapiens) (P19883 whole entry, looked up): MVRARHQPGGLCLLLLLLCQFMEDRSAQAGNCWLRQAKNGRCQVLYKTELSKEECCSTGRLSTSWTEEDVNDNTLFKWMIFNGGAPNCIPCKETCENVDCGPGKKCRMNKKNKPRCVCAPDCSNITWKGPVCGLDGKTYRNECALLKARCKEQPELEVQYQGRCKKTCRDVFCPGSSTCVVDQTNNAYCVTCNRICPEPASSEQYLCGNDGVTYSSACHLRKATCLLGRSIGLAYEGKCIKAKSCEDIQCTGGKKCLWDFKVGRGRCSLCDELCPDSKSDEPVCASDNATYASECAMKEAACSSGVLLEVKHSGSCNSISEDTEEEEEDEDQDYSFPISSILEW
Chain of Fibroblast growth factor 2 (Homo sapiens) (P09038 whole entry, looked up): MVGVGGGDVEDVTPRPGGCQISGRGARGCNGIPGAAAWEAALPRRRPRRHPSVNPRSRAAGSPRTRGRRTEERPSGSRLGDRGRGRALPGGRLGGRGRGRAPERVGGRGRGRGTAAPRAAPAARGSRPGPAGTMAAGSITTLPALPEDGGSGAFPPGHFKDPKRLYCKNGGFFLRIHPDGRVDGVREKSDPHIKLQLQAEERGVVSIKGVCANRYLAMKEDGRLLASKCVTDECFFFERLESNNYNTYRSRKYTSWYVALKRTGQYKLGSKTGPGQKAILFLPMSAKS
Chain of Luciferin 4-monooxygenase (Photinus pyralis) (P08659 whole entry, looked up): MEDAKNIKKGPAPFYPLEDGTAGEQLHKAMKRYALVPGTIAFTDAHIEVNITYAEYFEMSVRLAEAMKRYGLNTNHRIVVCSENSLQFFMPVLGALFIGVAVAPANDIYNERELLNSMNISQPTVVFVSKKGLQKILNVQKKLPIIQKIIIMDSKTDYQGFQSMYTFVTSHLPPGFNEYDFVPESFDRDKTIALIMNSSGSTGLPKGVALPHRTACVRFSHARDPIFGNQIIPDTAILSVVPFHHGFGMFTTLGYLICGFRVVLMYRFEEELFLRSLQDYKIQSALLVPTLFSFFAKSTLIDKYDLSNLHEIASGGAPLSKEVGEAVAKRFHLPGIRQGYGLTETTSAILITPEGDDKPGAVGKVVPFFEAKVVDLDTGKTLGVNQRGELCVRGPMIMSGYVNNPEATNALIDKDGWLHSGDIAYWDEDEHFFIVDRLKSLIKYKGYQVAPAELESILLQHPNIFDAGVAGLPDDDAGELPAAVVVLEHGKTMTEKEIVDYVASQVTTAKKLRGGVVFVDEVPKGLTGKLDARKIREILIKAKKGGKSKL

Take `O=C(CS)NCCCCCCNC(=O)[C@H]1C[C@H]2C(=O)N3CCC[C@H]3C(=O)N2[C@H]1c1ccc(O)cc1`: the composite z-score in [1] was determined as 1.81; in assay [2] it was 0.828; in [3], 0.163; in assay [4], 0.702; in [5], 1.37; in [6], 1.34. The composite z-score in the assay with Lefty1 is 1.16; in assay [8], 0.681; in assay [10], -0.161; in assay [15], -0.322; in [16], -0.05; with Torsin-1A (Homo sapiens) [17], 0.624. Also, the composite z-score was 0.947 with Torsin-1A (Homo sapiens) [18] and 1.8 in assay [19]. Besides, the z-score is -0.708 in [7]; 0.102 (inactive) in assay [9]; -0.514 (inactive) in assay [11]; -0.256 (inactive) in [12]; 0.675 (inactive) in assay [13]; 0.465 (inactive) in assay [14].

For the compound `C=C(COC)C(=O)CC[C@H](OC(=O)c1cccnc1)c1ccccc1OCCO`, the composite z-score in [1] was 1.12; in [2], 1.16; in [3], -0.0493; in [4], 0.756; in assay [5], 1.36; in assay [6] it was 1.56. Further, the composite z-score in the assay with Lefty1 was 1.47; in [8], 0.18; in assay [10], 0.112; in assay [15] it was 0.279; in assay [16], 0.0705; with Torsin-1A (Homo sapiens) [17], 0.519. The composite z-score turned out to be 0.698 with Torsin-1A (Homo sapiens) [18] and 1.63 in assay [19]. Moreover, the z-score in [7] was -0.0406; in [9] it was -2.36 (inactive); in [11] it was -2.22 (inactive); in assay [12], -0.201 (inactive); in [13], 5.43 (inactive); in assay [14], 9.65 (active).

Consider `COc1ccc(C#Cc2ccc3c(c2)[C@]2(C(=O)N3)[C@H](C(=O)N3CCc4cc(OC)c(OC)cc4C3)[C@H]3C(=O)O[C@H](c4ccccc4)[C@H](c4ccccc4)N3[C@@H]2c2ccc(OCCO)cc2)cc1`, for which the composite z-score was 0.441 in assay [1]; 1.2 in assay [2]; 1.1 in [3]; 0.821 in assay [4]; 1.21 in assay [5]; 1.24 in assay [6]. The composite z-score is 0.941 in the assay on Lefty1; 1.17 in assay [8]; 0.665 in [10]; 1 in assay [15]; 0.136 in assay [16]; 0.947 with Torsin-1A (Homo sapiens) [17]. Besides, the results for the composite z-score (with Torsin-1A (Homo sapiens) [18]; in assay [19]) were 0.488 and 1.88, respectively. Further, the z-score in [7] is -1.09; in assay [9], -0.297 (inactive); in assay [11], -0.763 (inactive); in assay [12], -0.745 (inactive); in [13], -0.258 (inactive); in [14], -0.166 (inactive).

As for `COC(=O)c1c(CC[C@@H](CO)NC(=O)Nc2ncn[nH]2)oc(C(=O)Cc2ccccc2)c1C(=O)OC`, the composite z-score in assay [1] came to 0.936; in [2] it was 0.466; in [3], 0.108; in assay [4], 0.915; in assay [5], 1.08; in assay [6], 1.58. In addition, the composite z-score in the assay with Lefty1 was 0.895; in [8], 0.467; in assay [10], -0.0403; in [15], 1.36; in assay [16], 0.0342; in the assay with Torsin-1A (Homo sapiens) [17] it was 1.49. For the same compound, the values for the composite z-score (with Torsin-1A (Homo sapiens) [18]; in assay [19]) were 0.837 and 1.1, respectively. Moreover, the z-score in assay [7] is -0.491; in [9] it was 1.03 (inactive); in [11], 0.31 (inactive); in assay [12], 0.152 (inactive); in assay [13] it was -0.0106 (inactive); in assay [14], 0.352 (inactive).
